Results as given in PubChem BioAssay (Tox21).
Inconclusive results are not listed. A call without a number means that no potency is given here. The source made the active and inactive calls. Unless noted, calls come from the whole dose curve.

target: Vitamin D3 receptor (Homo sapiens) (UniProt P11473); assay: qHTS assay to identify small molecule agonists of the vitamin D receptor (VDR) signaling pathway (AID 743222); conditions: HEK293T VDR-UAS-bla, beta-lactamase FRET ratio, 16 h; series mostly up to 63.5 µM; activation: at the top concentration
Sequence (P11473 whole entry, looked up): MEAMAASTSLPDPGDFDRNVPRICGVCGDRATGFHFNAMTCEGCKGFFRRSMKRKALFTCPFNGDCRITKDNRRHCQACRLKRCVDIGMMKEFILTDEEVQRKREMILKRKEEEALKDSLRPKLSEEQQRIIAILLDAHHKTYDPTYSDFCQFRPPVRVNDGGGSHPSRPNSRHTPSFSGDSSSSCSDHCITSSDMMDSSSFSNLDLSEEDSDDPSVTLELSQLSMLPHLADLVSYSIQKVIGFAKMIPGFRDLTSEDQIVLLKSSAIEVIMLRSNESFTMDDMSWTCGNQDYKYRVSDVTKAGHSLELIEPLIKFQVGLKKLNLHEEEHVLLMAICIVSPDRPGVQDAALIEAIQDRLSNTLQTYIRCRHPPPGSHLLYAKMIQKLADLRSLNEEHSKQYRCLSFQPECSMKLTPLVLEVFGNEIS
Outline: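 Following 4 h attachment at 37C, VDR-bla cells (2,000 per well) received DMSO-dissolved compounds or controls. After 16 h incubation, LiveBLAzer B/G FRET substrate was added and fluorescence read 2 h later at room temperature.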
Potency is the fitted concentration of half-maximal effect.

Row | Structure (SMILES) | Potency | activation
1 | CC1COc2ccccc2N1C(=O)C(Cl)Cl (stereo unspecified) | inactive | 
2 | O=C1N=C(O)CN1/N=C/c1ccc(-c2ccc([N+](=O)[O-])cc2)o1 |  | -21% (inactive)
3 | NCCc1ccc(O)c(O)c1 | inactive | 
4 | CC1(C)CC(N=C=O)CC(C)(CN=C=O)C1 (stereo unspecified) |  | -13% (inactive)
5 | COCC(C)O (stereo unspecified) | inactive | 
6 | CC1(C)O[C@@H]2C[C@H]3[C@@H]4C[C@H](F)C5=CC(=O)CC[C@]5(C)[C@H]4[C@@H](O)C[C@]3(C)[C@]2(C(=O)CO)O1 |  | -13.7% (inactive)
7 | Oc1c(Cl)cc(Cl)c(Cl)c1Cl | inactive | 
8 | C=C1CC[C@H](O)CC1=C/C=C1\CCC[C@]2(C)[C@@H]([C@H](C)/C=C/[C@H](C)C(C)C)CC[C@@H]12 | 3.86 µM (active) | 
9 | COC(=O)c1ccc(C(=O)OC)cc1 | inactive | 
10 | NC(=O)NNc1ccccc1 | inactive | 
11 | CN(C)c1ccc(C(=N)c2ccc(N(C)C)cc2)cc1 |  | -8.65% (inactive)
12 | OC[C@@H](O)[C@@H](O)[C@H](O)[C@@H](O)CO |  | 0.0239% [at 81.1 µM] (inactive)
13 | O=C(O)c1cc(-c2ccccc2)nc2ccccc12 |  | 14% (inactive)
14 | Nc1c(S(=O)(=O)O)cc(Br)c2c1C(=O)c1ccccc1C2=O | inactive | 
15 | C[C@@H](O)[C@H]1C(=O)N2C(C(=O)O)=C(S[C@@H]3CN[C@H](C(=O)N(C)C)C3)[C@H](C)[C@H]12 | inactive | 
16 | Oc1ccc2ccccc2c1 | inactive | 
17 | OCC#CCO | inactive | 
18 | C=C(C)C(=O)OCCCCCC |  | -3.36% (inactive)
19 | Cc1cc(NS(=O)(=O)c2ccc(N)cc2)no1 | inactive | 
20 | CN(C)c1cccc(O)c1 | inactive | 
21 | C/C=C(C)/C=C/C=C(C)C | inactive | 
22 | CS(=O)(=O)Nc1ccc([N+](=O)[O-])cc1Oc1ccccc1 | inactive | 
23 | COC(=O)Nc1nc2ccc(Sc3ccccc3)cc2[nH]1 | inactive | 
24 | CC(=O)CCc1ccccc1 | inactive | 
25 | CCCCCCCCCC(=O)O | inactive | 
26 | OC[C@@H](O)[C@H](O)[C@H](O)[C@@H](O)CO | inactive | 
27 | CC(C)NCC(O)COc1cccc2ccccc12 (stereo unspecified) | inactive | 

target: Vitamin D3 receptor (Homo sapiens) (UniProt P11473); assay: qHTS assay to identify small molecule antagonists of the vitamin D receptor (VDR) signaling pathway (AID 743223; active = well fitted inhibition curve with a large enough effect in the signal ratio in the repeat runs, not every such curve was filed as active; the % refers to the signal ratio); conditions: VDR-UAS-bla HEK293T, beta-lactamase FRET ratio, 16 h; series mostly up to 61 µM; activity change, negative = inhibition: at the top concentration
Outline: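 Antagonist mode uses 1alpha,25-dihydroxyvitamin D3 at 3 nM final as stimulus. VDR-bla cells receive compounds in DMSO, incubate 16 h at 37C, then a beta-lactamase FRET substrate for 2 h at room temperature before fluorescence measurement.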

Row | Structure (SMILES) | activity change, negative = inhibition | Potency
28 | O=C1N=C(O)CN1/N=C/c1ccc(-c2ccc([N+](=O)[O-])cc2)o1 | -14.1% (inactive) | 
29 | NCCc1ccc(O)c(O)c1 |  | inactive
30 | CC1(C)CC(N=C=O)CC(C)(CN=C=O)C1 (stereo unspecified) |  | inactive
31 | COCC(C)O (stereo unspecified) |  | inactive
32 | CC1(C)O[C@@H]2C[C@H]3[C@@H]4C[C@H](F)C5=CC(=O)CC[C@]5(C)[C@H]4[C@@H](O)C[C@]3(C)[C@]2(C(=O)CO)O1 |  | inactive
33 | S=c1nc[nH]c2nc[nH]c12 |  | inactive
34 | COC(=O)c1ccc(C(=O)OC)cc1 |  | inactive
35 | NC(=O)NNc1ccccc1 |  | inactive
36 | CC1=C(/C=C/C(C)=C/C=C/C(C)=C/CO)C(C)(C)CCC1 | -18.4% [at 78.8 µM] (inactive) | 
37 | CN(C)c1ccc(C(=N)c2ccc(N(C)C)cc2)cc1 |  | 5.93 µM (active)
38 | O=C(O)c1cc(-c2ccccc2)nc2ccccc12 | 3.7% (inactive) | 
39 | Nc1c(S(=O)(=O)O)cc(Br)c2c1C(=O)c1ccccc1C2=O |  | inactive
40 | C[C@@H](O)[C@H]1C(=O)N2C(C(=O)O)=C(S[C@@H]3CN[C@H](C(=O)N(C)C)C3)[C@H](C)[C@H]12 | 13.9% (inactive) | 
41 | Oc1ccc2ccccc2c1 |  | inactive
42 | OCC#CCO |  | inactive
43 | C=C(C)C(=O)OCCCCCC | 1.94% (inactive) | 
44 | Cc1cc(NS(=O)(=O)c2ccc(N)cc2)no1 |  | inactive
45 | CN(C)c1cccc(O)c1 |  | inactive
46 | C/C=C(C)/C=C/C=C(C)C |  | inactive
47 | CS(=O)(=O)Nc1ccc([N+](=O)[O-])cc1Oc1ccccc1 |  | inactive
48 | CC(=O)CCc1ccccc1 |  | inactive
49 | CCCCCCCCCC(=O)O |  | inactive
50 | OC[C@@H](O)[C@H](O)[C@H](O)[C@@H](O)CO | 0.0069% (inactive) | 
51 | CC(C)NCC(O)COc1cccc2ccccc12 (stereo unspecified) | 4.03% [at 78.8 µM] (inactive) | 
